From PubChem BioAssay (EPA / NIEHS)
Where “and” joins values, the source holds several entries; their conditions need not be identical. Equal entries are not always repeated. Calls of active or inactive are those of the source. The calls were made as follows: active = hit-call score of the fitted dose curve at least 0.9, where 1 is the maximum; inactive = score below 0.9.

Read-out: Matrix Metallopeptidase 1 (MMP1), MMP1 (gene 4312)
Assay: BSK_BF4T_MMP1: BioMAP Diversity Plus: BF4T Assay for Matrix Metallopeptidase 1 (MMP1) Biomarker Activity (AID 2284270)
Settings: primary human bronchial epithelial cells with fibroblasts
Method: BSK_BF4T is a cell-based, multiplexed-readout assay that uses bronchial epithelial cells and dermal fibroblasts, a human vascular primary cell, with measurements taken at 24 hours after chemical dosing in a microplate: 96-well plate.BSK_BF4T_MMP1 is an assay component measured in the BSK_BF4T assay. It measures MMP-1 antibody related to regulation of gene expression using ELISA technology.Data from the assay component BSK_BF4T_MMP1 was analyzed at the endpoint, BSK_BF4T_MMP1, in the positive analysis fitting direction relative to DMSO as the negative control and baseline of activity. Using a type of binding reporter, gain or loss-of-signal activity can be used to understand protein changes. To generalize the intended target to other relatable targets, this assay endpoint is annotated to the 'protease' intended target family, where the subfamily is 'matrix metalloproteinase'.
The levels of cell surface (or secreted, indicated by the prefix "s") biomarker endpoints were measured by ELISA. Overt cytotoxicity to cells in confluent adherent cultures (all systems other than the BT system) was assessed by measuring total protein levels using sulforhodamine B (SRB) staining in parallel cultures at the time of biomarker measurements, indicated as SRB endpoints. For proliferation assays for adherent cell types, individual cell types are cultured at sub-confluence and relative cell numbers quantified by SRB staining at time points optimized for each system (48 h: 3C and CASM3C systems; 72 h: BT and HDF3CGF systems; 96 h: SAg system). SRB was performed by staining cells with 0.1% SRB after fixation with 10% TCA and reading wells at 560 nm.Viability and proliferation of PBMC (T cells) was quantified by Alamar Blue reduction for the SAg and BT systems. For PBMC viability (referred to as PBMC Cytotoxicity within the assay endpoint names), cells were plated (75,000/well in a 96-well plate) and then chemical samples added for 1 h before addition of activators, SEB and TSST-1 (20 ng/mL final concentration each). Cells were incubated for 90 h. Then, Alamar Blue (20 uL/well) (Invitrogen, Cat DAL1100) was added for 6 h, and the plates were read with a fluorescence microplate reader at 546/580 nm (excitation/emission). For PBMC proliferation, cells were plated and activated as above but incubated for only 16 h prior to addition of Alamar Blue. Plates were read after 6 h.

Compound	outcome	AC50
CN(CCO)S(=O)(=O)C(F)(F)C(F)(F)C(F)(F)C(F)(F)C(F)(F)C(F)(F)C(F)(F)C(F)(F)F	inactive	–
O=C(O)C(F)(F)OC(F)(F)C(F)(F)OC(F)(F)C(F)(F)OC(F)(F)C(F)(F)C(F)(F)C(F)(F)F	inactive	–
O=C(O)CCC(F)(F)C(F)(F)C(F)(F)C(F)(F)C(F)(F)F	inactive	–
O=S(=O)(O)C(F)(F)C(F)(F)C(F)(F)C(F)(F)C(F)(F)C(F)(F)C(F)(F)C(F)(F)C(F)(F)C(F)(F)F	inactive	–
C=CC(=O)OCCC(F)(F)C(F)(F)C(F)(F)C(F)(F)C(F)(F)C(F)(F)C(F)(F)C(F)(F)F	inactive	–
O=P(O)(O)CCC(F)(F)C(F)(F)C(F)(F)C(F)(F)C(F)(F)C(F)(F)F	inactive	–
O=P(O)(O)CCC(F)(F)C(F)(F)C(F)(F)C(F)(F)C(F)(F)C(F)(F)C(F)(F)C(F)(F)F	inactive	–
OCC(F)(F)C(F)(F)C(F)(F)C(F)(F)C(F)(F)C(F)(F)C(F)(F)C(F)(F)C(F)(F)C(F)(F)C(F)(F)F	inactive	–
CN(Cc1cnc2nc(N)nc(N)c2n1)c1ccc(C(=O)N[C@@H](CCC(=O)O)C(=O)O)cc1	inactive	–
O=C(CC(=O)C(F)(F)C(F)(F)C(F)(F)F)c1cccs1	–	19.3 µM (active) and 17 µM (active)
O=C(O)CCC(F)(F)C(F)(F)C(F)(F)C(F)(F)C(F)(F)C(F)(F)F	inactive	–
